Screening data from PubChem.
aSyn UTR act – Activators working through SNCA 5'UTR binding (MLPCN); AID 1814; alpha-synuclein 5'UTR reporter, activators screen; hit rate 7.1% among 300,000; activity score, % (tested at 7.5 µM), hits read low; in the data active means activity score below about -60%
An asterisk follows results filed as active. Only a sample is shown.

SMILES	aSyn UTR act
CCC(C)(C)NC(=O)CCCSc1nc2ccccc2s1	-154*
CC(Oc1ccc2c(c1)c1ccnc3c4ccccc4c(=O)n2c13)C(=O)NCCN1CCOCC1 (stereo unspecified)	-76*
COc1ccc(NC(=O)N2CCCCC2)cc1	-66*
Cc1cccc(-c2noc(CSc3ccccc3)n2)c1	-170*
CCOC(=O)c1ccc(-c2ccc(/C=N/NC(=O)Cc3nnc(N)s3)o2)cc1	-83*
COC(=O)C1=C(N)Oc2cc(N(C)C)ccc2C1c1ccccc1OC (stereo unspecified)	83
O=C(OCC(=O)c1c[nH]c2ccccc12)c1ccco1	-102*
CCOc1ccccc1NC(=O)Nc1ccc(Cl)cc1	-78*
Cc1cc(O)cc2c1C(=O)/C(=C/c1ccco1)O2	-116*
Cc1cccc(OCCCC(=O)Nc2ccc(N(C)C)cc2)c1	-88*
CCCOC(=O)/C(=C\C=C\c1ccco1)NC(=O)c1ccccc1	-86*
Cc1nc2ccc(NC(=O)c3ccc(Br)o3)cc2s1	-186*
CCc1ccccc1NC(=O)c1cc(-c2cccs2)on1	-125*
Cc1ccc(OCCSc2ncccn2)c(C)c1	-78*
N/C(=N\OC(=O)c1cccc(Cl)c1)c1cccnc1	-114*
O=C(O)c1ccc(/C=N/Nc2ncc(Cl)cc2Cl)cc1	-72*
S=C1SCN(Cc2cccnc2)CN1Cc1cccnc1	-86*
CC(C)C(=O)Nc1nc2cc3c(cc2s1)OCO3	-179*
COc1ccc2oc(C(=O)NCC3CCCO3)c(C)c2c1 (stereo unspecified)	-126*
O=C(C1=NNCC1c1ccccc1)C1OC1c1ccccc1 (stereo unspecified)	-83*
O=C(CSc1nc2ccccc2s1)c1ccc(O)cc1O	-66*
COc1ccc(-c2nnc(NC(=O)C(C)C)s2)c(OC)c1	-101*
Cc1csc(NC(=O)Cc2ccccc2Cl)n1	-99*
Cc1ccc(/C=C2\SC(=S)N(CCC(=O)N3CCOCC3)C2=O)cc1	-64*
Cc1cc(C)nc(SC2=CS(=O)(=O)c3ccccc32)n1	-120*
SMILES	aSyn UTR act
C/C(=N\Nc1ccccn1)c1ccc2c(c1)OCO2	-159*
Cc1ccc(OCc2ccc(C(=O)O)o2)cc1C	-188*
CCOC(=O)C(=CNc1ccc2c(c1)CCN2C(C)=O)C(=O)OCC	-78*
CCOC(=O)c1cnc2cc(-c3ccc(C(C)(C)C)cc3)nn2c1N	-232*
O=C(CSc1ncc(-c2ccccc2)[nH]1)Nc1ccccc1F	-126*
Cn1c(-c2cccs2)nc2ccccc21	-93*
C=CCc1cccc2cc(C(=O)Nc3ccc(F)cc3)c(=O)oc12	-128*
O=C(OCc1ccccn1)c1ccc(COc2ccc3ccccc3c2)o1	-104*
CN(/N=C/c1ccncc1)c1cnc2ccccc2n1	-206*
Cc1ccc(C(=O)N2CCc3ccccc32)o1	-94*
O=C(O)C(=O)/C(=C\c1ccc(Cl)cc1)c1ccc2ccccc2n1	-226*
O=C(Nc1ccc(F)cc1)Nc1ccc(Cl)cn1	-121*
Cc1ccc(-c2cc(C(=O)N3CCOCC3)no2)cc1	67
Cc1nc(SCc2ccccc2)nc2c1CCC2	-115*
CCN(CC)c1ccc(/C=N/Nc2nc3ccccc3[nH]2)c(O)c1	84
CCCc1ccc2oc(C(=O)N3CCC(COC)C3)c(C)c2c1 (stereo unspecified)	-113*
O=C(NCC1CCCO1)c1cc2c(s1)CCC2 (stereo unspecified)	-122*
CCSc1nnc(NC(=O)C2Cc3ccccc3CN2S(=O)(=O)CC)s1 (stereo unspecified)	-88*
Oc1cc(NCc2cccnc2)ccc1-c1nc2ccccc2o1	-100*
CC(C)c1ccc(NC(=O)C2=NNC(=O)CC2)cc1	-143*
COc1ccc(/C=C2\CCn3c2nc2ccccc2c3=O)cc1OC	-256*
CCOC(=O)/C(N=Nc1ccc2c(c1)OCO2)=C(\C)O	-123*
COC(=O)c1ccc(COc2ccccc2/C=N/NS(=O)(=O)c2ccc(C)cc2)cc1	-69*
N=C1C(c2nc3ccccc3s2)=C(O)CN1Cc1ccccc1	-342*
Cc1ccc(C(=O)Cc2cc3ccccc3oc2=O)c(C)c1	-130*
SMILES	aSyn UTR act
O=c1c2[nH]c3cccc(Cl)c3c2ncn1CC1CCCO1 (stereo unspecified)	-80*
O=C(/C=C/c1ccco1)NC(=S)Nc1nc(-c2ccc3ccccc3c2)cs1	-94*
CC(=O)c1ccc(OCc2cc(C(=O)N(C)C3CCOC3)no2)cc1 (stereo unspecified)	-130*
O=c1/c(=C/c2ccccn2)sc2nc3ccccc3n12	-174*
COc1cccc(C(=O)NC(=S)Nc2cccnc2)c1	-153*
CN(C)c1ccc(NC(=S)NCC2CCCO2)cc1 (stereo unspecified)	-101*
O=C(CN1CCOCC1)N/N=C/C(Br)=C\c1ccccc1	-76*
